PubChem BioAssay AID1508600 (Functional Genomics Laboratory (NCATS/FGL), 2020)
About 3,700 (7%) of roughly 53,000 sequences were called active. Only a selection was taken, and actives are over-represented in it overall. A number with no mark means an inactive call.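 How the source made its calls: active means gene knockdowns whose robust z-score for IL-1 alpha signal is at least 2 or at most -2, so actives lie on both sides; inactive means the rest.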

Test: Components of the Cytosolic LPS Sensing Pathway: Gene Identification via Genome-wide siRNA Screen;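 further: robust z of the log signal after scaling to non-targeting control siRNA wells of the plate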
Conditions: RAW264.7 macrophages, IL-1a HTRF, actives lie on both sides, screened at 100 nM (by protocol), cells primed 5 h with Pam3CSK4 first
Outline: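 RAW264.7; siRNA 100 nM final, RNAiMAX, 48h 37 degrees C; Pam3CSK4 5 h; LipidA + TransIT-TKO 24 h; IL-1a HTRF; CellTiter-Glo viability; robust z vs negative-control median.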
GCAGAAUGAGUUCAGACGATT against Mgmt showed a z-score of 0.36. For GGCAAAGUUGUCCUAAGGUTT against Rab27b, the z-score was 2.54 (active). Sequence GGUUCAAAACUACACACACTT against Sp9 has a z-score of 0.512. Sequence GCUCAAUUGUUCUUCUUUUTT against Olfr806 has a z-score of -1.13. For GCAGCUAUUGAGCAUGGUGTT against Atp6v1g3, the z-score was -2.16 (active). In the case of GCUUCCCGCUAUGAGUUCATT against Shisa7, the z-score is reported as 2.24 (active). GGCAUAUGCCAGUAUCGGUTT against Defb8 gave a z-score of -0.595. For GGAAAAACAUGCCAAAAAATT against Mettl15, the z-score was -0.222. For GGGAGUUGGUGGAAUGCUUTT against Ech1, the z-score was -0.221. GGUACUAGAUGACAAAAACTT against Cfap20 gave a z-score of 0.436. GCAUAGCUAACUCAGCAUATT against Map2k2 showed a z-score of 1.09. For CCCGAGAUGUAUCAUCUAATT against Krcc1, the z-score was -0.31. Sequence GGCAUAGCCACUAAAAAAATT against Muc2 has a z-score of -0.832. With CCCAUAUUAAUUAUGGCGUTT against Hadha the z-score was -0.189. With GGUGGAGAAAUCUGCUAAUTT against Lta4h the z-score was 1.99. In the case of GCCAGUGGUAGCGAUAUGATT against Zscan4c, the z-score is reported as -0.263. Work on GGCAUGUCCAAGGAAUACUTT against Snrpg yielded a z-score of -1.4. CCAAAAGCAUAUCAGUCGGTT against Olfr1122 showed a z-score of 1.48. With GGGAGCGGAGCAAACAUAATT against Olfr1370 the z-score was 0.675. Sequence GCUGACUUCACAUUUGGCUTT against Mms19 has a z-score of -0.24. GGAAUUCCCAAAACUACUGTT against Tbck showed a z-score of -1.28. For GGGACAGUGGACCAUUAUGTT against Rnf8, the z-score was -2.41 (active). Sequence GGUCCUAUUUCGGAGCUUUTT against Tnfsf14 has a z-score of 0.365. In the case of CUUACCACCCUGAGUUUCATT against Olfr1066, the z-score is reported as -3.2 (active). For GUUACCUCAGUGUUAUACUTT against Olfr45, the z-score was 1.7. In the case of GGUCUUUGAGAAGUACCACTT against Chst3, the z-score is reported as -0.22. GGAGUGUGUAUGGAAAAUATT against Tll1 showed a z-score of 0.0134. GCACCUGGAGUACAUAAAATT against Sh2d1a gave a z-score of -0.854. Work on GGGCCCAGAUUUCAAUGGGTT against Car14 yielded a z-score of 0.379. Work on GGAGUUUGAAGACUUUUUGTT against Pstpip2 yielded a z-score of 0.24. In the case of GGUCCCAGCAUGUUUACGUTT against Slc2a12, the z-score is reported as 3.04 (active). Work on GGACAAGAUUCUAAACUGCTT against Wdr37 yielded a z-score of 1.03. Sequence “GCAACUGUUCUACGUCUGATT against Tmprss2” has a z-score of 1.63. With GGAAAACCAUGAAGCCAUGTT against Dnase1l3 the z-score was 0.69. GGAGCUGGACAAGUUCAUGTT against Clrn1 showed a z-score of -0.994. “GCUCCAACUACAUUGACUATT against Olfr1410” showed a z-score of -0.396. For CCCUAUUUGUCAACGAUUATT against Lrrc24, the z-score was -0.662. With GGACCAACUACACACUACGTT against Grik5 the z-score was 0.334. With GGAUUCUAUGACAAAGACATT against Ddx3x the z-score was 1.84. CCAAUGGUCAGGAGUGUAGTT against Prpsap2 gave a z-score of -0.766. With GGAUCUGGAGAAGAUGAUGTT against Ret the z-score was -0.822. For CCGAGGUGAUUAGGAUAACTT against Traf3ip1, the z-score was -0.694. For CGGGUUUCAUUAUUAUUCCTT against Foxa1, the z-score was -0.352. With GGUCGAGGACAAAAAAAAATT against Dner the z-score was -2.27 (active). Work on GGAAACAUAACCUUCAAUGTT against Wdr3 yielded a z-score of 1.13. Sequence GCCUUUGCACAGUUUGGACTT against BC002059 has a z-score of -1.13. GGAAGUGAGAAGAUGGAUATT against Fam163b gave a z-score of 0.93. For CGGAUACCUAGAGUGCAUCTT against Zfp42, the z-score was 0.725. In the case of CAGUUUUUGGUCUCUAUCUTT against Olfr113, the z-score is reported as 2.27 (active). With GGAAGACUUUCUGGACAUATT against Sgk2 the z-score was 2.44 (active). With GGAGGGACAUGAUUUUGAATT against Pfkfb2 the z-score was 2.22 (active). In the case of GGAACAUAACUCUUGUAUATT against Dhx35, the z-score is reported as -1.52. Work on GGAGGAUAUAAAAAAGAAGTT against L2hgdh yielded a z-score of 0.00317. With “GCUGCCUCAUUUCUGGAUGTT against Klk11” the z-score was 1.1. With GCUCUUUGGUCGAGAACCATT against Mup5 the z-score was -2.42 (active). For GGGAAAUGGAGGAUAAUUATT against Zmat1, the z-score was -0.172. In the case of GGGAGAACCAGCACAACAUTT against Cavin2, the z-score is reported as -1.8. In the case of GGAAUUAUUCAGCAAGACUTT against Cdrt4, the z-score is reported as -0.636. For GGUGGAUACACAGGACAAATT against Invs, the z-score was 1.58. For GGCCAGGACCUAAAUACAATT against Tmem231, the z-score was 3.25 (active). With GCUCUUGAAAUUUCACUCUTT against Ide the z-score was 2.1 (active). Work on GGCAAUCCAGGCAAUAUCATT against C1qa yielded a z-score of -0.808. CCCAAGCCUACCUUACGAGTT against Hipk2 gave a z-score of -1.67. GGUUAUUACCCAGUUCACGTT against Pramel1 gave a z-score of -0.668. GGAUGUCCUGAAAGAAAAATT against H2-M9 showed a z-score of 0.633. With GGUGGUUAUUUAUUGGUGATT against Sp6 the z-score was -0.272. With GGCGGUCAAGGGAAAAACATT against Tcf7 the z-score was 2.19 (active). Sequence GGAGAAGGUGACUUAAUAGTT against 9430077A04Rik has a z-score of 0.76. GGAUGGUUUUCAUUUGCUUTT against Cd300ld gave a z-score of -0.606. For GGAGAGAGACACAAGCUUGTT against Map7d1, the z-score was 1.07. Work on “GCUCUUGGUCCGUCUUCAGTT against 6030452D12Rik” yielded a z-score of -1.76. GGUAGAGCUAAGUAAAGAGTT against Pwp1 showed a z-score of -0.977. GGUCCUUAAGUCCUUUGACTT against Cdr1os gave a z-score of 0.894. GGCUAUUAACAUCUCAGUUTT against Rhbdd1 showed a z-score of 0.0309. For GGAGACGAGAAACAAACCCTT against Diaph2, the z-score was 1.68. GGGAAACGUGAAUUAGUAATT against 1110051M20Rik gave a z-score of -1.23. In the case of GGAACAGAUAACAUUAUGGTT against Cpeb3, the z-score is reported as 2.79 (active). With GGUCAUCGAUAAGAAAAGATT against Hunk the z-score was -1.09. With GGAUUCUCCUUUACCUUUGTT against B930095G15Rik the z-score was 0.0151. GGCCGUGUGCAUCUUUGUGTT against Gpr20 gave a z-score of 1.43. For CCAACAGCAACGAUGACAATT against Thoc5, the z-score was -2.94 (active). Sequence GCAGAUCAUUCCCGUGUUGTT against P2ry14 has a z-score of 0.565. For GGAAGAGGAGAGGAAGAAGTT against Dync1i1, the z-score was 1.91. With GGGUUUCUUGUUUCUUAGATT against Aldh6a1 the z-score was -0.00669. In the case of GCCGUUUCGUGUGGUAUUUTT against Tm4sf1, the z-score is reported as -2.64 (active). GCACAAUUUCGUGUGAGCUTT against Sfxn5 showed a z-score of 0.643. In the case of GGAUGCAGUACGAAAUUCUTT against Psmd1, the z-score is reported as -2.93 (active). In the case of GGGACAAGAUCUGAACUUCTT against Rgl3, the z-score is reported as -0.36. Work on CGGCAUUCAGAUUGUCUCUTT against Nup210 yielded a z-score of -1.22. GGACUUGACCCUGUCUUUGTT against Ostm1 gave a z-score of 0.871. In the case of CGGAGUCUUCUUCUCACCUTT against A630001O12Rik, the z-score is reported as -2.82 (active). In the case of GGCAUUGACGAGGAUGACCTT against Supt3, the z-score is reported as 2.74 (active). CGGUAUCUUGGUCAACCUGTT against Naaa showed a z-score of 0.955. In the case of GCAAGUCUGGAUGGAUGAGTT against 1190005I06Rik, the z-score is reported as -1.54. GGGACAACAUGGAUUCAAGTT against Sult1c2 gave a z-score of 0.685. With GUCAUGAGAUUGAAUACAATT against Olfr569 the z-score was -0.0298. In the case of GCUCGAUGUGAACUGCUAGTT against Ankrd9, the z-score is reported as 2.12 (active). Sequence GGGUAUGAGCAUAAAAUAATT against Il16 has a z-score of -1.2. With GGGUGUAGCAUUGUCACAGTT against Olfr1133 the z-score was 2.32 (active). For GGAGAACUGAAGAAUCCAATT against Med11, the z-score was 1.78. Sequence GGUUAAGUGUGUUAAGUUCTT against Cipc has a z-score of 1.48. GGACAAAAGGCUGAGCAUCTT against Flt1 gave a z-score of -0.235. Work on GCCGACUCAUGGUUUAGAATT against Tmem18 yielded a z-score of -0.0972. GGGAAGUUGUCCUUGAAGATT against Cd36 showed a z-score of -0.037. GGAUUUUGCUGUUUUGGAATT against Dsc1 gave a z-score of 0.41. For GGAACCUACUGCUACAUCATT against Sftpc, the z-score was 2.24 (active). GAGACACUUGUGCUGUAGGTT against F730035P03Rik gave a z-score of 0.108. In the case of CGAUUAUCGGCCCAGCAAATT against Bmp1, the z-score is reported as 1.01.
